Assay results as given in PubChem BioAssay (NCI).
About 79,000 compounds went through this panel and 15% of them were active in at least one assay; those are over-represented in the sample as a whole. Activity calls are given as the source filed them. Cut-off read from the data, not from the text of the source: active = growth inhibition above about 70%; inactive = the rest.

Assay: NCI Yeast Anticancer Drug Screen. Data for the mlh1 strain (AID 171);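 note: 0% = growth of vehicle-treated control cultures of the same strain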
Conditions: S. cerevisiae mlh1 strain growth inhibition; at 3.7 µM; hits give high values
In short: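 Yeast screen: mutant strain plus compound, growth scored against vehicle control wells.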

SMILES	growth inhibition
CCN(CC)CC[n+]1ccc2c(C)c3[nH]c4ccc(O)cc4c3c(C)c2c1	3% (inactive)
O=[n+]1c2ccc(Cl)cc2n([O-])c2ccc(Cl)cc21	1% (inactive)
CCOP(=O)(OCC)C(Cc1ccccc1)N=C(c1ccccc1)c1ccccc1 (centres undefined)	0% (inactive)
CC[C@@]1(O)C(=O)OCc2c1cc1n(c2=O)Cc2cc3c(N)cccc3nc2-1	6% (inactive)
COC1C=COC2(C)Oc3c(C)c(O)c4c(c3C2=O)/C(=N/C2CCC(O)OC2C)C=C(NC(=O)/C(C)=C\C(=O)C2CC2C(O)C(C)C(O)C(C)C(OC(C)=O)C1C)C4=O (centres undefined)	1% (inactive)
COc1cc2c(c(OC)c1OC)-c1c(cc3c(c1OC)OCO3)CC(C)C(C)(O)C2OC(=O)c1ccccc1 (centres undefined)	-6% (inactive)
O=c1ssc2ncccc12	20% (inactive)
O=C1C2C(C(=O)N1c1ccc(OCc3ccccc3)cc1)C1c3ccccc3C2C2CCCCN21 (centres undefined)	4% (inactive)
COc1ccc(-c2cn(-c3ccc(I)cc3)c3ncnc(N)c23)cc1	-5% (inactive)
CCOC(=O)C(NC(=O)c1ccccc1)(N1CCN(c2cc3c(cc2F)c(=O)c(C(=O)O)cn3C2CC2)CC1)C(F)(F)F (centres undefined)	-1% (inactive)
C/C(=N\O)C1CC2C=C(C#N)C1N(Cc1ccccc1)C2 (centres undefined)	0% (inactive)
CC/C(=C(\c1ccccc1)c1ccc(OCCN(C)C)cc1)c1ccccc1	0% (inactive)
COc1ccccc1N=NC(C(=O)c1ccccc1)C(=O)c1ccccc1	-27% (inactive)
CC(O)C(O)C(O)C(/C=N\Nc1ccccc1)=N/Nc1ccccc1 (centres undefined)	4% (inactive)
